Records with an inconclusive call do not appear. Entries that show only a call come without a potency. Activity calls are given as the source filed them. Calls follow the shape of the full dose curve. Non-standard residues stand in square brackets, D forms with d. Residues, ends and D or L forms follow the SMILES beside them. *: point of attachment. Sta = CC(C)C[C@H](N)[C@@H](O)CC(=O)O; Isovaleryl = CC(C)CC(=O)*
What follows are compounds tested against Acetylcholinesterase (Homo sapiens) (UniProt P22303) (assay: Acetylcholinesterase (AChE) small molecule antagonists: colormetric cell-based qHTS assay (AID 1347395; also: nearly all actives have a fitted effect of over 30% in size)). Conditions: SH-SY5Y cells AChE activity, colorimetric (Ellman); series mostly up to 115 µM.
Sequence of Acetylcholinesterase (Homo sapiens) (P22303 whole entry, looked up): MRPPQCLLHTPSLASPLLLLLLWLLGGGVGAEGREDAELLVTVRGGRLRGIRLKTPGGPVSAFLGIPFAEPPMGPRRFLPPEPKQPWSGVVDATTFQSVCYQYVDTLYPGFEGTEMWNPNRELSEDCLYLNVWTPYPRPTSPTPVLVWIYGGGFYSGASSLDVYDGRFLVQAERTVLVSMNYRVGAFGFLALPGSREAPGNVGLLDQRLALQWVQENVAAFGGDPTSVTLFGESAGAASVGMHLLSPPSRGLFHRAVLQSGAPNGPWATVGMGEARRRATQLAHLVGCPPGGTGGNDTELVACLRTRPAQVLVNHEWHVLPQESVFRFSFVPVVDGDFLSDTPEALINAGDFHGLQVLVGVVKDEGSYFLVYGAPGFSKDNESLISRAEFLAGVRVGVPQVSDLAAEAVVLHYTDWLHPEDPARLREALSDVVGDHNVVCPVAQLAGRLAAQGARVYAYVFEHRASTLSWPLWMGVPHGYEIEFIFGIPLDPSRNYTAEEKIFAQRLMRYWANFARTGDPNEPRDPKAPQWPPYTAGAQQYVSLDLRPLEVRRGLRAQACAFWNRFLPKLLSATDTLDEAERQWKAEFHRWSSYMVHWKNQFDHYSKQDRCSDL
Outline: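 In this cell-based qHTS, attached SH-SY5Y cells were treated with test chemicals for 30 min, after which acetylthiocholine hydrolysis was followed by DTNB colour development over 90 min at 37 C.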

Question: Which activity, negative = inhibition does the source give for C=C/C=C/C=C/CCCCC here?
Answer: The activity, negative = inhibition was 0.16% [at 23.6 µM] (inactive).

Question: CC1(C)[C@@H]2CC[C@@]1(C)[C@H](O)C2 was tested. Which Potency did it give?
Answer: Its Potency is “inactive”.

Question: For CC(=O)N(CC(O)CN(C(C)=O)c1c(I)c(C(=O)NCC(O)CO)c(I)c(C(=O)NCC(O)CO)c1I)c1c(I)c(C(=O)NCC(O)CO)c(I)c(C(=O)NCC(O)CO)c1I (centres undefined), which Potency is on record?
Answer: Its Potency is “inactive”.

Question: For CC1=CC(C)C(C=O)CC1 (centres undefined), which Potency is on record?
Answer: The Potency was “inactive”.

Question: With CC(C)=CCl as the compound, how does the Potency read?
Answer: The Potency was “inactive”.

Question: Which Potency does the source give for O=C1Nc2ccccc2C1(c1ccc(O)cc1)c1ccc(O)cc1 here?
Answer: Its Potency is “inactive”.

Question: How did the Potency turn out when CC(C)CC(=O)N[C@H](C(=O)N[C@H](C(=O)N[C@@H](CC(C)C)[C@@H](O)CC(=O)N[C@@H](C)C(=O)N[C@@H](CC(C)C)[C@@H](O)CC(=O)O)C(C)C)C(C)C (Isovaleryl-VV[Sta]A[Sta]-OH) was run?
Answer: Its Potency is “inactive”.

Question: O=C(O)c1ccc2c(c1)C(=O)OC2=O was tested. Which Potency did it give?
Answer: The Potency was “inactive”.

Question: Which Potency does the source give for Nc1ccn([C@@H]2O[C@H](CO)[C@@H](O)[C@@H]2O)c(=O)n1 here?
Answer: The Potency was “inactive”.

Question: How did the Potency turn out when CCCCC(CC)CO (centres undefined) was run?
Answer: Its Potency is “inactive”.

Question: With Cc1ccc2nc(-c3ccc(N)cc3)sc2c1S(=O)(=O)O as the compound, how does the Potency read?
Answer: Its Potency is “inactive”.

Question: Which Potency does the source give for CC(C)(c1cc(Br)c(OCC(Br)CBr)c(Br)c1)c1cc(Br)c(OCC(Br)CBr)c(Br)c1 (centres undefined) here?
Answer: Its Potency is “inactive”.

Question: How did the Potency turn out when COc1ccc(C(=O)CC(=O)c2ccc(C(C)(C)C)cc2)cc1 was run?
Answer: The Potency was “inactive”.

Question: For CN1N=C(C(N)=O)CCC1=O, which Potency is on record?
Answer: Its Potency is “inactive”.

Each compound was assayed against Acetylcholinesterase (Homo sapiens) (UniProt P22303) (assay: Acetylcholinesterase (AChE) small molecule antagonists: enzyme-based qHTS assay (AID 1347397; also: nearly all actives have a fitted effect of over 55% in size)). Conditions: Potency: AChE enzyme activity inhibition; outcome: AChE enzyme activity inhibition; series mostly up to 115 µM.
Outline: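 Enzyme inhibition was scored from DTNB-detected thiocholine formed by recombinant human AChE acting on acetylthiocholine. The 30 min compound preincubation and 10 min substrate reaction were both run at room temperature, with DMSO as vehicle control.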

Question: For O=C1c2ccccc2C(=O)C1c1ccc2cc(S(=O)(=O)O)cc(S(=O)(=O)O)c2n1, which Potency is on record?
Answer: The Potency was “inactive”.

Question: How did the Potency turn out when Cn1sccc1=O was run?
Answer: Its Potency is “inactive”.

Question: Which Potency does the source give for COS(C)(=O)=O here?
Answer: Its Potency is “inactive”.

Question: For O=C(O)c1c(Cl)ccc(Cl)c1Cl, which Potency is on record?
Answer: The Potency was “inactive”.

Question: Which Potency does the source give for COc1ccc(N)c([N+](=O)[O-])c1 here?
Answer: The Potency was “inactive”.

Question: How did the Potency turn out when CC(C)(CO)CO was run?
Answer: Its Potency is “inactive”.

Question: CCCCCCCCCOCC1CO1 (centres undefined) was tested. Which Potency did it give?
Answer: Its Potency is “inactive”.

Question: With CCCCOCCOCCOCCO as the compound, how does the Potency read?
Answer: Its Potency is “inactive”.

Question: For CC(C)(C)C(O)/C=C/c1ccc2c(c1)OCO2 (centres undefined), which Potency is on record?
Answer: The Potency was “inactive”.

Question: CCOCCO was tested. Which Potency did it give?
Answer: The Potency was “inactive”.

Question: How did the Potency turn out when O=C1c2ccccc2C(=O)C1c1ccccc1 was run?
Answer: The Potency was “inactive”.

Question: Which Potency does the source give for O=c1c(O)c(O)c1=O here?
Answer: The Potency was “inactive”.

Question: For CN1CCN(C(c2ccccc2)c2ccccc2)CC1, which Potency is on record?
Answer: Its Potency is “inactive”.

Question: How did the Potency turn out when Cc1cc(O)c2c(c1)C(=O)c1cc(O)cc(O)c1C2=O was run?
Answer: The Potency was “inactive”.

Question: Which Potency does the source give for C=CC(C)(C)CC(=O)OC here?
Answer: Its Potency is “inactive”.

Question: How did the Potency turn out when Cn1c(=O)c2[nH]cnc2n(C)c1=O was run?
Answer: Its Potency is “inactive”.

Question: For CCCCCC/C=C/CCCCCCCC(=O)O, which Potency is on record?
Answer: The Potency was “inactive”.

Question: Which Potency does the source give for CCc1cc2cc(OC)c(OC)cc2c(Cc2ccccc2)n1 here?
Answer: Its Potency is “inactive”.

Question: Which Potency does the source give for OC1C(O)C(O)C(O)C(O)C1O (centres undefined) here?
Answer: The Potency was “inactive”.

Question: How did the Potency turn out when CCCCCCCCCCO[C@@H]1O[C@H](CO)[C@@H](O)[C@H](O)[C@H]1O was run?
Answer: Its Potency is “inactive”.

Question: COC(C)(OC)OC was tested. Which Potency did it give?
Answer: The Potency was “inactive”.

Question: How did the Potency turn out when Cc1ccc(N=Nc2c(O)ccc3ccccc23)c(C)c1 was run?
Answer: The Potency was “inactive”.

Question: For CCCCCCC(C)(C)C(=O)O, which Potency is on record?
Answer: Its Potency is “inactive”.

Question: Oc1ccc2ccccc2c1N=Nc1ccccc1 was tested. Which Potency did it give?
Answer: Its Potency is “inactive”.

Question: For CCSC(=O)N(CC)CC, which Potency is on record?
Answer: Its Potency is “inactive”.

Question: With CC(=O)OCC(=O)[C@@]1(O)CCC2C3CCC4=CC(=O)CC[C@]4(C)C3[C@@H](O)C[C@@]21C (some centres undefined) as the compound, how does the Potency read?
Answer: The Potency was “inactive”.

Question: For C=C/C=C/C=C/CCCCC, which activity change, negative = inhibition is on record?
Answer: The activity change, negative = inhibition was 0.676% [at 23.6 µM] (inactive).

Question: For CC1(C)[C@@H]2CC[C@@]1(C)[C@H](O)C2, which Potency is on record?
Answer: The Potency was “inactive”.

Question: For CC(=O)N(CC(O)CN(C(C)=O)c1c(I)c(C(=O)NCC(O)CO)c(I)c(C(=O)NCC(O)CO)c1I)c1c(I)c(C(=O)NCC(O)CO)c(I)c(C(=O)NCC(O)CO)c1I (centres undefined), which Potency is on record?
Answer: The Potency was “inactive”.

Question: Which Potency does the source give for CC1=CC(C)C(C=O)CC1 (centres undefined) here?
Answer: The Potency was “inactive”.

Question: Which Potency does the source give for CC(C)=CCl here?
Answer: The Potency was “inactive”.

Question: For O=C1Nc2ccccc2C1(c1ccc(O)cc1)c1ccc(O)cc1, which Potency is on record?
Answer: The Potency was “inactive”.

Question: For CC(C)CC(=O)N[C@H](C(=O)N[C@H](C(=O)N[C@@H](CC(C)C)[C@@H](O)CC(=O)N[C@@H](C)C(=O)N[C@@H](CC(C)C)[C@@H](O)CC(=O)O)C(C)C)C(C)C (Isovaleryl-VV[Sta]A[Sta]-OH), which Potency is on record?
Answer: The Potency was “inactive”.

Question: With O=C(O)c1ccc2c(c1)C(=O)OC2=O as the compound, how does the Potency read?
Answer: Its Potency is “inactive”.

Question: With Nc1ccn([C@@H]2O[C@H](CO)[C@@H](O)[C@@H]2O)c(=O)n1 as the compound, how does the Potency read?
Answer: Its Potency is “inactive”.

Question: CCCCC(CC)CO (centres undefined) was tested. Which Potency did it give?
Answer: The Potency was “inactive”.

Question: Cc1ccc2nc(-c3ccc(N)cc3)sc2c1S(=O)(=O)O was tested. Which Potency did it give?
Answer: The Potency was “inactive”.

Question: With CC(C)(c1cc(Br)c(OCC(Br)CBr)c(Br)c1)c1cc(Br)c(OCC(Br)CBr)c(Br)c1 (centres undefined) as the compound, how does the Potency read?
Answer: The Potency was “inactive”.

Question: COc1ccc(C(=O)CC(=O)c2ccc(C(C)(C)C)cc2)cc1 was tested. Which Potency did it give?
Answer: Its Potency is “inactive”.

Question: For CN1N=C(C(N)=O)CCC1=O, which Potency is on record?
Answer: Its Potency is “inactive”.
